Potency and affinity values are given separately.
Tested on: Escherichia coli
Conditions: Concentration 32 ug.mL-1;; ASSAY_TEST Inhibition of Bacterial Growth; detection method Absorption (OD600); MEDIA CAMHB; plate type 384well; NBS; CORNING #3640; time 18 hr

Row | SMILES | Inhibition
1 | Cc1cccc(NC(=O)Cn2nc3c(SC4CCCCC4)nccn3c2=O)c1C | 2.06%
2 | CCOc1ccc(-n2ccn3c(SCC(=O)Nc4ccc(C)cc4)nnc3c2=O)cc1 | 2.17%
3 | CCOc1ccc(-n2ccn3c(SCC(=O)c4cc(C)c(C)cc4C)nnc3c2=O)cc1 | -6.02%
4 | Cc1ccc(Oc2nccn3c(=O)n(CC(=O)Nc4cccc(Br)c4)nc23)cc1 | -7.18%
5 | COc1ccccc1CNC(=O)Cn1nc2c(SCc3ccc(Cl)cc3)nccn2c1=O | -3.98%
6 | Cc1nnc2ccc(S(=O)(=O)N(Cc3cccc(Cl)c3)c3ccc(F)cc3)cn12 | -8.44%
7 | Cc1ccc(-n2ccn3c(=O)n(Cc4ccccc4F)nc3c2=O)cc1C | -3.66%
8 | COc1cccc(-n2ccn3c(SCC(=O)NCc4ccco4)nnc3c2=O)c1 | -1.73%
9 | O=c1n(Cc2nc(-c3ccc4c(c3)OCO4)no2)nc2ccc(-c3ccccc3)nn12 | -9.98%
10 | CN(C(=O)Cn1nc2n(Cc3cccs3)c(=O)c3sccc3n2c1=O)c1ccccc1 | -16.81%
11 | O=c1c2nnc(SCc3ccccc3Cl)n2ccn1-c1ccc(F)cc1 | -4.39%
12 | O=C(CSc1nc2ccccc2n2cnnc12)NCc1ccccc1Cl | -4.49%
13 | COc1ccc(NC(=O)Cn2nc3c(Sc4ccccc4)nccn3c2=O)cc1OC | -5.11%
14 | CC(C)Cn1c(=O)c2sccc2n2c(=O)n(CC(=O)N(C)c3ccccc3)nc12 | -0.39%
15 | Cc1ccccc1Oc1nccn2c(=O)n(CC(=O)Nc3ccc(C#N)cc3)nc12 | -0.39%
16 | CCc1ccccc1NC(=O)CSc1nnc2ccc(C(=O)Nc3cccc(F)c3)cn12 | 1.35%
17 | Cc1nnc2ccc(S(=O)(=O)N(Cc3cc(F)cc(F)c3)c3ccccc3)cn12 | -1.77%
18 | CCOC(=O)c1ccc(NC(=O)Cn2nc3c(SCc4ccc(Cl)cc4)nccn3c2=O)cc1 | -14.83%
19 | Cc1ccc(NC(=O)Cn2nc3c(Oc4ccccc4)nccn3c2=O)c(Br)c1 | -7.68%
20 | O=C(CSc1nnc2c(=O)n(-c3ccc(Br)cc3)ccn12)c1c[nH]c2ccccc12 | -2.65%

Row | SMILES | Inhibition
21 | COc1ccc(CNC(=O)Cn2nc3c(N4CC(C)CC(C)C4)nccn3c2=O)cc1 (stereo not given) | -5.82%
22 | CCOC(=O)c1ccc(NC(=O)Cn2nc3c4cc(-c5ccc(C)cc5)nn4ccn3c2=O)cc1 | -8.93%
23 | Cc1ccc(Sc2nccn3c(=O)n(CC(=O)Nc4c(C)cc(C)cc4C)nc23)c(C)c1 | 1.82%
24 | CCc1nnc2c(=O)n(CC(=O)Nc3ccc(Br)cc3F)c3ccccc3n12 | 3.54%
25 | CCC(C)NC(=O)Cn1nc2n(Cc3cccs3)c(=O)c3sccc3n2c1=O (stereo not given) | -5.74%
26 | Cc1ccc(-c2cc3c4nn(CC(=O)Nc5cccc(Br)c5)c(=O)n4ccn3n2)cc1 | 0.32%
27 | Cc1ccc(NC(=O)Cn2nc3ccc(SCc4ccc(Cl)cc4)nn3c2=O)c(C)c1 | -8.79%
28 | COc1cccc(-n2ccn3c(SCc4cccc(C)c4)nnc3c2=O)c1 | -5.33%
29 | CCOc1ccc(NC(=O)Cn2nc3c(Sc4ccccc4)nccn3c2=O)cc1 | -2.95%
30 | Cc1cc2nn(CC(=O)Nc3cc(F)ccc3C)c(=O)n2c(Nc2ccc(F)c(C)c2)n1 | -0.59%
31 | Cc1nnc2ccc(S(=O)(=O)N(Cc3cc(F)cc(F)c3)c3ccc(F)cc3)cn12 | -3.09%
32 | Cc1cc2nn(CC(=O)Nc3ccc(F)cc3Cl)c(=O)n2c(Nc2ccc(F)cc2)n1 | -0.12%
33 | COc1ccc(N(Cc2cccc(F)c2)S(=O)(=O)c2ccc3nncn3c2)cc1 | 1.35%
34 | CC(C)n1c(=O)c2ccc(C(=O)NC3CCCC3)cc2n2c(=O)n(Cc3cccc(C(F)(F)F)c3)nc12 | 0.25%
35 | COc1ccc(NC(=O)Cn2nc3c(Oc4ccc(C)cc4)nccn3c2=O)cc1Cl | -3.22%
36 | Cc1ccc(Oc2nccn3c(=O)n(CC(=O)NCc4cccs4)nc23)cc1 | 1.37%
37 | Cc1nnc2c(=O)n(CC(=O)Nc3ccccc3Br)c3ccccc3n12 | 5.04%
38 | O=C(Cn1nc2c(Oc3ccccc3)nccn2c1=O)Nc1ccc(Br)cc1F | -11.64%
39 | Cc1ccc(F)cc1NC(=O)CSc1nnc2ccc(C(=O)Nc3cccc(F)c3)cn12 | 0.82%
40 | CCC(C)NC(=O)CCn1c(=O)c2ccccc2n2c(=O)n(CC(=O)NCc3cccs3)nc12 (stereo not given) | -2.09%

— ChEMBL document CHEMBL4513146, “CO-ADD screening of Karazin Kharkiv National University (Ukraine) compounds”
